Our source for the AC50 and outcome values is PubChem BioAssay (EPA / NIEHS).

Assay [1] in a line: CCTE_Shafer_MEA_dev_firing_rate_mean: CCTE's Neural Network Formation Assay for Mean Firing Rate, Shafer Lab (AID 2284031).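 For AC50: curve fitted for loss of firing so AC50 reflects decreased mean firing rate.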 The gist of the method: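 Extracellular spike frequency, AUC over DIV 5–12 recordings, in rat cortical neuron MEA cultures dosed from plating; loss direction vs DMSO.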
Assay [2] is described as follows: CCTE_Shafer_MEA_dev_per_burst_spike_percent: CCTE's Neural Network Formation Assay for Percent of Spikes in a Burst, Shafer Lab (AID 2284032).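 For AC50: fitted as a decrease in burst spike percentage below DMSO baseline.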 Summed up:
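Value is trapezoidal AUC over recordings on days 5, 7, 9 and 12 of the well-mean fraction of spikes falling in single-electrode bursts; rat cortical cultures exposed continuously from plating, treatment renewed DIV 5 and 9, fitted downward against DMSO.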

The nature of assay [3]: CCTE_Shafer_MEA_dev_active_electrodes_number: CCTE's Neural Network Formation Assay for Number of Active Electrodes, Shafer Lab (AID 2284040; active = hit-call score of the fitted dose curve at least 0.9, where 1 is the maximum;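 for AC50: potency for loss of active electrodes versus DMSO so lower counts are hits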). The gist of the method:
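Developing rat cortical networks on MEAs, exposed DIV 0–12. Value is the AUC of active-electrode counts (≥5 spikes/min) from days 5, 7, 9, 12, relative to DMSO.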

Assay [4] is described as follows: CCTE_Shafer_MEA_dev_burst_rate: CCTE's Neural Network Formation Assay for Burst Rate, Shafer Lab (AID 2284042).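 For AC50: potency for loss of burst rate below DMSO control.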 The gist of the method:
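Exposure ran continuously over 12 days of network development in rat cortical cultures, with compound refreshed during full media changes on DIV 5 and 9. Single-electrode bursts per recording time, well-mean over active electrodes, trapezoidal AUC across days 5–12, fitted downward relative to DMSO.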

Assay [5] in a line: CCTE_Shafer_MEA_dev_per_burst_interspike_interval: CCTE's Neural Network Formation Assay for Burst Interspike Interval, Shafer Lab (AID 2284044).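 For AC50: potency for a decrease of within-burst interspike interval below DMSO level.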 Summed up: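 Primary rat cortical neurons on 48-well MEA plates, exposed from day 0 through day 12, treatment renewed at DIV 5 and 9. Within-burst interspike interval recorded days 5, 7, 9, 12, well-averaged, summarised as AUC; negative fit versus DMSO.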

Assay [6] is described as follows: CCTE_Shafer_MEA_dev_burst_duration_mean: CCTE's Neural Network Formation Assay for Mean Burst Duration, Shafer Lab (AID 2284045).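 For AC50: curve fitted for loss meaning shorter burst duration than DMSO.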 Summed up:
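Network-formation assay in primary rat cortical neurons; treatment spans twelve days of development. Mean burst duration per well is integrated by trapezoidal AUC and fitted in the loss-of-signal direction against DMSO baseline.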

Assay [7] can be described thus: CCTE_Shafer_MEA_dev_interburst_interval_mean: CCTE's Neural Network Formation Assay for Mean Interburst Interval, Shafer Lab (AID 2284046).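 Note: well-mean interburst interval of bursting electrodes as AUC over four recording days; curve fitted for decrease in interburst interval relative to DMSO.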 Summed up:
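Primary rat cortical neurons on PEI-coated 48-well MEA plates (laminin added with cells at plating) (16 electrodes/well), exposed from plating day 0 with renewal at DIV 5 and 9. Mean inter-burst interval averaged over bursting electrodes, AUC across days 5, 7, 9, 12; DMSO baseline.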

Assay [8] can be described thus: CCTE_Shafer_MEA_dev_inter_network_spike_interval_mean: CCTE's Neural Network Formation Assay for Mean Inter-network Spike Interval, Shafer Lab (AID 2284047).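 For AC50: potency for a decrease in mean inter-network spike interval below DMSO.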 The gist of the method:
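Mean time between consecutive network-spike peaks, recorded extracellularly (adaptive spike detection) on DIV 5, 7, 9 and 12, summarized as trapezoidal AUC. Rat cortical cultures on MEAs dosed continuously days 0–12, re-dosed at feeds; loss-of-signal fit relative to DMSO.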

Assay [9] in a line: CCTE_Shafer_MEA_dev_network_spike_number: CCTE's Neural Network Formation Assay for Number of Network Spikes, Shafer Lab (AID 2284048).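 For AC50: fit as a loss of signal meaning fewer network spikes than DMSO.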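 Note: synchronized bursts across electrodes counted on days 5 7 9 12 and integrated as AUC.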 The gist of the method:
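Extracellular recordings from 16-electrode wells track network formation in rat cortical cultures under continuous treatment from plating. The endpoint is network spike number, expressed as AUC across DIV 5–12 relative to DMSO vehicle.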

A short description of assay [10]: CCTE_Shafer_MEA_dev_spike_duration_mean: CCTE's Neural Network Formation Assay for Mean Spike Duration, Shafer Lab (AID 2284051).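 For AC50: potency for a decrease in mean network spike duration versus DMSO.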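 Note: mean network spike duration pooled as area under curve over DIV 5 to 12 recordings.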 The gist of the method:
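Spontaneous activity was recorded on days 5, 7, 9 and 12 from rat cortical cultures grown on microelectrode arrays and dosed continuously from day 0, with media and compound renewed after the DIV 5 and 9 recordings. Network-spike duration was collapsed by area under the curve.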

Assay [11] is described as follows: CCTE_Shafer_MEA_dev_network_spike_duration_std: CCTE's Neural Network Formation Assay for Standard Deviation of Network Spike Duration, Shafer Lab (AID 2284052).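 Note: hits are decreases in network spike duration SD versus DMSO vehicle.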 The gist of the method:
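Network spike duration variability was collapsed across recordings on days 5, 7, 9 and 12 by trapezoidal area-under-curve and fitted downward against DMSO. Cultures were rat cortical neurons on PEI-coated MEA plates, dosed continuously from plating, refed with compound DIV 5/9.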

Assay [12] in a line: CCTE_Shafer_MEA_dev_per_network_spike_spike_number_mean: CCTE's Neural Network Formation Assay for Mean Number of Spikes in a Network Spike, Shafer Lab (AID 2284053).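 For AC50: fitted as decrease in spikes per network spike relative to DMSO.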 The gist of the method: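 Mean spike count within each network spike, taken in a 0.05 s window at its peak, was recorded on days 5, 7, 9 and 12 and integrated as trapezoidal area under the curve. Rat cortical cultures on MEA plates received continuous compound from day 0, refreshed at medium changes on DIV 5 and 9.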

Results filed as inconclusive are left out. A structure can be active in one record and inactive in another. Active and inactive are the calls of the source. Rule for the calls, unless noted: active = hit-call score of the fitted dose curve at least 0.9, where 1 is the maximum; inactive = score below 0.9.

Broadly, the AC50 is the concentration giving half of the maximal activity seen. For `C/C(=C/C=C/[C@@H](C)C(=O)O)[C@H]1CN[C@H](C(=O)O)[C@H]1CC(=O)O`, the AC50 is 68 nM (active) in assay [1]; 2060 nM (active) in assay [2]; 970 nM (active) in assay [3]; 131 nM (active) in assay [4]; 1330 nM (active) in [5]; 992 nM (active) in assay [6]. For the same compound, the AC50 in assay [7] is 32.2 nM (active); in assay [8], 160 nM (active); in [9], 21.8 nM (active); in assay [10], 1130 nM (active); in assay [11], 259 nM (active); in assay [12], 1050 nM (active). Besides, the outcome in assay [1], in [2], in [3], in assay [4], in assay [5] and in assay [6] was inactive. The compound was called inactive in [7], in assay [8], in assay [9], in [10], in [11] and in assay [12].
